Screens deposited in PubChem BioAssay by National Center for Advancing Translational Sciences (NCATS).
An excerpt weighted towards active compounds, which were near 17% of everything screened.
DT40 TDP1 CPT – DT40-hTDP1 cell growth loss with CPT; chicken DT40 Tdp1-/-;hTDP1 cells + 20 nM CPT, ATP luminescence, 48 h; Potency, µM (series often up to 46.2 µM), inactives show at the highest dose activity change, negative = growth inhibition, actives largely listed as inhibitors; hit rate 12% among 420,000; AID 686979; further: on the % scale 0 is the no-effect control and ±100 the full control effect; nearly all actives have a fitted effect of over 55% in size
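Cell growth measured by CellTiter-Glo luminescence after a minimum 48 h, 37 C compound exposure with 20 nM CPT in Tdp1-knockout DT40 cells stably expressing hTDP1, seeded 400/well; qHTS titration format.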
HepG2 viability – kills HepG2 cells in TGF-b inhibitor counter-screen; hit rate 0.76% among 410,000; HepG2 CAGA-GFP viability, ATP luminescence, 18 h; Potency, µM (titrated, usually from 46.1 µM), without a hit: at the top dose activity change, negative = cytotoxicity, usual class: cytotoxic
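HepG2 CAGA-GFP cells (1000/well, DMEM with 1% FBS) received compound, then TGF-beta at 500 pg/mL final, and were incubated 18 hours at 37 degrees C. Viability was read by CellTiter-Glo luminescence. Media-only wells were set as complete cell-killing and DMSO as no toxicity.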
TDP1 cell noCPT – qHTS for Inhibitors of human tyrosyl-DNA phosphodiesterase 1 (TDP1): qHTS in cells in absence of CPT. DT40 Tdp1-/- hTDP1 cells, no CPT, ATP luminescence, 48 h. Potency, µM (highest dose often 46.2 µM), without a hit: at the highest dose activity change, negative = growth inhibition, actives largely listed as inhibitors. hit rate 15% among 420,000. AID 686978, 2013; further: on the % scale 0 is the no-effect control and ±100 the full control effect; nearly all actives have a fitted effect of over 55% in size
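DT40 Tdp1-/-;hTDP1 cells, no CPT (DMSO vehicle only), 400 cells/well; compounds pin-transferred; ≥48 hr, 37 °C; CellTiter-Glo 30 min RT dark, luminescence read.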
ATXN2 expr inh – ATXN2 expression inhibition; hit rate 0.72% among 360,000; AID 1745845; HEK-293 ATXN2-luciferase reporter, luminescence, 24 h; Potency, µM (highest dose often 57 µM), inactives show at the top dose activity change, negative = inhibition, hits mostly inhibitors; further: on the % scale 0 is the no-effect control and ±100 the full control effect; nearly all actives have a fitted effect of over 55% in size
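qHTS (up to 57 uM final) was run with 24 h compound exposure of reporter cells at 37 °C. Each well was multiplexed: SteadyGlo luminescence measured ATXN2-luciferase expression after a fluorogenic Gly-Phe-AFC viability readout (25 uM final).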
TGFb inhibitor – TGF-b pathway inhibition; HepG2 CAGA-GFP TGF-b/SMAD3 reporter, GFP fluorescence, 18 h; TGF-beta stimulated, 500 pg/mL final; hit rate 1.2% among 410,000; AID 588855; Potency, µM (highest dose often 46.1 µM), for inactives: at the highest dose activity, negative = inhibition, hits mostly inhibitors; further: on the % scale 0 is the no-effect control and ±100 the full control effect; nearly all actives have a fitted effect of over 65% in size
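Using HEPG2 CAGA-GFP reporter cells at 1000 cells/well, we pinned test compounds, stimulated with recombinant TGF-beta (500 pg/mL final) and measured total well GFP after 18 h.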
S2 tox – cell viability loss in ATXN counter-screen. Potency, µM (titrated, usually from 56.7 µM), actives largely listed as cytotoxic. S2 cells (HEK-293 line with an ATXN2-luciferase reporter) viability, CellTiter-Fluor protease fluorescence, 24 h. hit rate 0.49% among 400,000; further: nearly all actives have a fitted effect of over 40% in size
Active calls of the source: *; i = inactive; ? = inconclusive; . = not tested or not shown; [ ] = remark or other dose. The call rests on the fitted dose curve; in most records, active means well fitted curve in the direction sought with a large enough effect; inconclusive means small, poorly fitted or top-dose-only effect, or another doubt; inactive means no such curve, though single readings can be large; an effect the other way counts as inactive or inconclusive. Potency means the concentration at half of the fitted maximal effect.

SMILES	DT40 TDP1 CPT	HepG2 viability	TDP1 cell noCPT	ATXN2 expr inh	TGFb inhibitor	S2 tox
COc1ccc(/C=N/Nc2nc(Nc3ccccc3)nc(N3CCCCC3)n2)cc1OC	?	-15%	21µM*	34%	22%	i
CCN(CC)CCCC(C)NC(=O)c1ccc(C(F)(F)F)cc1 (stereo not given)	0%	6%	?	.	-8%	i
O=C(Nc1ccccc1)c1ccccc1C(=O)N1CCCCC1	-6%	-3%	-7%	.	-16%	i
COc1ccc(C(=O)c2sc(Nc3ccccc3)nc2N)cc1	?	-54%	?	-5%	11µM*	i
Cc1ccc(C(=O)Nc2cccc(-c3nc4ncccc4o3)c2)cc1	-25%	-12%	?	-32%	-11%	i
O=S1(=O)CC(N2CCN(Cc3ccccc3F)CC2)CN1Cc1cn(Cc2ccc(Cl)cc2)nn1 (stereo not given)	18µM*	.	13µM*	-21%	.	i
CN1CCN(CCCNC(=O)c2cnn(-c3ccccc3)c2C2CCN(C(=O)OC(C)(C)C)CC2)CC1	-13%	0%	-5%	.	0%	.
Cc1ccc(-n2c(-c3ccco3)nc3c(cnn3-c3ccc(C)cc3)c2=O)cc1	?	-5%	4.1µM*	2%	-18%	i
Cc1cc2nn(-c3ccc(F)cc3)nc2cc1NC(=O)c1cccc2ccccc12	.	8%	.	25%	2%	?
COC(=O)c1cccc(NC2CC(=O)N(c3ccc(OC)c(OC)c3)C2=O)c1 (stereo not given)	23%	5µM*	4%	3%	-9%	i
O=C(NC(NC(=S)Nc1ccc(Cl)cc1Cl)C(Cl)(Cl)Cl)c1cccc([N+](=O)[O-])c1 (stereo not given)	7.3µM*	13µM*	5.8µM*	?	?	?
CC(C)(C)OC(=O)N(Cc1ccccc1)Cc1ccccc1OCc1cccc(NC(=O)C2CCC2)c1	?	-17%	16µM*	-6%	-19%	?
CCOC(=O)c1c(C)n(-c2ccccc2)c2ccc(OC(=O)COc3ccccc3)cc12	?	-27%	-14%	11%	-5%	i
CC1(C)CC(=O)C=C(c2ccc(-c3ccc4[nH]ccc4c3)cc2)C1=O	?	-34%	26µM*	-47%	?	?
COCCNC(=O)C(=O)Nc1ccc2c(c1)N(S(=O)(=O)c1cccs1)CCC2	1.8µM*	-20%	1.5µM*	-18%	-11%	?
O=C(Nc1cccc(Cl)c1)c1ccc(F)c(S(=O)(=O)NCc2ccc3c(c2)OCO3)c1	-22%	0%	26µM*	-15%	?	i
O=C(CCc1nc2cccnc2n1Cc1cccs1)Nc1cccc(Cl)c1	16µM*	-19%	?	.	?	.
O=S(=O)(Nc1cccc(-c2cn3c(n2)SCC3)c1)c1ccc(F)cc1F	-7%	5%	?	-8%	-1%	i
O=C1S/C(=C\c2ccc(N3CCOCC3)o2)C(=O)N1Cc1ccc(F)cc1	?	-18%	?	-15%	-6%	i
Clc1ccc(-n2cccc2CN2CCc3nnc(Cc4ccccc4)n3CC2)nc1	4%	.	-14%	.	.	?
ClC(Cl)c1nnc(-c2ccccc2)c(-c2c[nH]c3ccccc23)n1	3.7µM*	-57%	?	-19%	13µM*	i
COc1ccc(C(=O)c2cc(C(C)=O)c(Nc3ccccc3)s2)cc1	?	-12%	26µM*	-30%	0%	?
CCC1CCCCN1S(=O)(=O)c1ccc2[nH]c(=O)ccc2c1 (stereo not given)	0%	0%	1%	-12%	2%	i
Nc1nonc1C(=O)NCCNCc1ccccc1OCc1ccccc1F	?	-29%	21µM*	-32%	-2%	i
CCOC(=O)c1c(CCl)nc2ccccc2c1C	?	-9%	?	-21%	0%	i
SMILES	DT40 TDP1 CPT	HepG2 viability	TDP1 cell noCPT	ATXN2 expr inh	TGFb inhibitor	S2 tox
CCCCN(C)C(=O)c1cccc(OC2CCN(CC(C)(C)C)CC2)c1	?	-12%	?	.	-16%	i
Cc1ccc(-c2cn3cccnc3n2)cc1NC(=O)c1cccs1	-29%	4%	?	7%	8%	?
C[C@H](CO)N1C[C@H](C)[C@@H](CN(C)C(=O)Nc2ccc3c(c2)OCCO3)OCc2cnnn2CCCC1=O	7%	10%	6%	35%	0%	?
Cc1nc2cc(C(F)(F)F)ccc2n1CCNc1nc(-c2ccc(F)cc2)cs1	?	-7%	?	-2%	-23%	i
COC(=O)c1ccc(NC(=O)COc2ccc(S(=O)(=O)NC(C)(C)C)cc2)cc1	16%	-1%	-3%	-9%	0%	i
CCCCn1nnnc1C(c1cc2ccccc2o1)N1CCN(CCN(C)C)CC1 (stereo not given)	?	.	21µM*	3%	.	?
O=C(CNC(=O)C1(c2ccccc2)CC1)Nc1ccc(F)c(F)c1	-21%	-1%	-13%	7%	-6%	i
Cc1ccccc1Nc1c(-c2ccncc2)nc2ccc(Br)cn12	23µM*	-31%	18µM*	1%	?	i
Cc1ccc(S(=O)(=O)Nc2ccccc2/C=N/c2nc3ccccc3n2C(C)C)cc1	18µM*	-29%	21µM*	-3%	?	.
O=C(O)c1nn2cc(CCO)cnc2c1Cl	-4%	9%	-24%	3%	1%	i
CCCOc1ccc(CN(CCC#N)C(=S)NC(=O)c2ccccc2)cc1	7.3µM*	-18%	5.2µM*	?	0%	.
CCCCn1nnnc1C(c1cc2ccccc2o1)N1CCN(c2ccccc2F)CC1 (stereo not given)	?	.	?	6%	.	i
O=C(NCC(=O)N1CCC(Cc2ccccc2)CC1)c1ccc(Cl)cc1	16µM*	4%	?	5%	0%	i
Cn1c(=O)c2c(nc(CCC3CCCC3)n2C)n(C)c1=O	?	-16%	?	-22%	-27%	i
COc1ccc(N(C(=O)Cc2cccs2)C(C(=O)NC2CCCC2)c2ccncc2)cc1 (stereo not given)	?	6%	?	21%	2%	i
